Source: the supplement of paper PMC10646978
± gives the standard deviation.

Key:
Settings in all cases: modulator concentration 10 µM
[1] = test system: RAW-Dual (murine macrophage reporter line); assay: NF-kB reporter (SEAP) activity fold change vs agonist alone; higher = enhanced NF-kB activity
Method in brief: (§1)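 Overnight stimulation with a PRR agonist followed pre-incubation for 1 hour at 37 °C with compound at 10 μM final. This was done in RAW-Dual murine macrophage reporter cells seeded at 50 000 per well in 384-well plates. NF-κB (SEAP, QUANTI-Blue absorbance at 620 nm) and IRF (Lucia luciferase, QUANTI-Luc luminescence) were read from the supernatant. Each reporter's fold change relative to the mean agonist-only control on the same plate was averaged over replicate plates.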

[2] = test system: RAW-Dual (murine macrophage reporter line); assay: IRF reporter (Lucia luciferase) activity fold change vs agonist alone; higher = enhanced IRF activity
Method in brief: as §1

[3] = test system: RAW-Dual (murine macrophage reporter line); assay: viability score (confluency relative to resting cells, overnight) (fraction); higher = more viable, active = viable (0.7 or more)
Method in brief: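 Overnight exposure to 10 μM final compound was carried out on RAW-Dual macrophages in 384-well plates. IncuCyte software generated two confluency masks over all wells imaged with IncuCyte. The viability score gives confluency in relation to resting cells. A compound met the cutoff if each mask exceeded 70% of resting cells.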

[4] = agonist: CpG ODN 1826 0.5 ug/mL

O=C(Cn1c(=O)oc2ccccc21)N1Cc2cncnc2C1
NF-kB reporter [1, 4]: 0.853 ± 0.24
NF-kB reporter ([1]; agonist: LPS 0.1 ug/mL): 1.04 ± 0.052
NF-kB reporter ([1]; agonist: MPLA […]): 0.988 ± 0.065
IRF reporter ([2]; agonist: 3'3'-cGAMP 10 ug/mL): 0.921 ± 0.042
IRF reporter ([2]; agonist: LPS 0.1 ug/mL): 0.991 ± 0.15
IRF reporter ([2]; agonist: MPLA […]): 0.991 ± 0.12
viability score [3]: 0.998 (active)

NC(=O)c1nc(F)cnc1O
NF-kB reporter [1, 4]: 1.06 ± 0.25
NF-kB reporter ([1]; agonist: LPS 0.1 ug/mL): 1.04 ± 0.051
NF-kB reporter ([1]; agonist: MPLA […]): 2.37 ± 1.4
IRF reporter ([2]; agonist: 3'3'-cGAMP 10 ug/mL): 0.897 ± 0.031
IRF reporter ([2]; agonist: LPS 0.1 ug/mL): 1.27 ± 0.14
IRF reporter ([2]; agonist: MPLA […]): 1.39 ± 0.14
viability score [3]: 1.01 (active)

Cl.O=C1c2cccc3c2C(CCC3)CN1C1CN2CCC1CC2 (stereo unspecified)
NF-kB reporter [1, 4]: 0.77 ± 0.21
NF-kB reporter ([1]; agonist: LPS 0.1 ug/mL): 0.704 ± 0.044
NF-kB reporter ([1]; agonist: MPLA […]): 0.825 ± 0.058
IRF reporter ([2]; agonist: 3'3'-cGAMP 10 ug/mL): 0.557 ± 0.035
IRF reporter ([2]; agonist: LPS 0.1 ug/mL): 0.718 ± 0.086
IRF reporter ([2]; agonist: MPLA […]): 0.924 ± 0.14
viability score [3]: 0.987 (active)

COc1cc2ccc(=O)oc2cc1O
NF-kB reporter [1, 4]: 1.04 ± 0.31
NF-kB reporter ([1]; agonist: LPS 0.1 ug/mL): 0.862 ± 0.062
NF-kB reporter ([1]; agonist: MPLA […]): 0.892 ± 0.057
IRF reporter ([2]; agonist: 3'3'-cGAMP 10 ug/mL): 0.909 ± 0.053
IRF reporter ([2]; agonist: LPS 0.1 ug/mL): 1.11 ± 0.17
IRF reporter ([2]; agonist: MPLA […]): 0.946 ± 0.12
viability score [3]: 1 (active)

CN(C)C(=O)COC(=O)Cc1ccc(OC(=O)c2ccc(NC(=N)N)cc2)cc1.CS(=O)(=O)O
NF-kB reporter [1, 4]: 1.04 ± 0.045
NF-kB reporter ([1]; agonist: LPS 0.1 ug/mL): 0.913 ± 0.083
NF-kB reporter ([1]; agonist: MPLA […]): 1.01 ± 0.079
IRF reporter ([2]; agonist: 3'3'-cGAMP 10 ug/mL): 1.07 ± 0.049
IRF reporter ([2]; agonist: LPS 0.1 ug/mL): 1.21 ± 0.22
IRF reporter ([2]; agonist: MPLA […]): 1.25 ± 0.4
viability score [3]: 0.829 (active)

CCC(C)(Oc1ccc(C2(c3ccc(OC(C)(CC)C(=O)O)cc3)CCCCC2)cc1)C(=O)O (stereo unspecified)
NF-kB reporter [1, 4]: 1.14 ± 0.26
NF-kB reporter ([1]; agonist: LPS 0.1 ug/mL): 1.09 ± 0.39
NF-kB reporter ([1]; agonist: MPLA […]): 0.919 ± 0.063
IRF reporter ([2]; agonist: 3'3'-cGAMP 10 ug/mL): 0.946 ± 0.037
IRF reporter ([2]; agonist: LPS 0.1 ug/mL): 1.29 ± 0.44
IRF reporter ([2]; agonist: MPLA […]): 1.24 ± 0.093
viability score [3]: 0.986 (active)

O=C(CCc1ccc(O)cc1)c1c(O)cc(O)cc1OC1OC(CO)C(O)C(O)C1O (stereo unspecified)
NF-kB reporter [1, 4]: 1.37 ± 0.33
NF-kB reporter ([1]; agonist: LPS 0.1 ug/mL): 0.943 ± 0.047
NF-kB reporter ([1]; agonist: MPLA […]): 0.963 ± 0.072
IRF reporter ([2]; agonist: 3'3'-cGAMP 10 ug/mL): 0.961 ± 0.066
IRF reporter ([2]; agonist: LPS 0.1 ug/mL): 0.98 ± 0.18
IRF reporter ([2]; agonist: MPLA […]): 1.02 ± 0.14
viability score [3]: 1.01 (active)

CCN1CCN(Cc2ccc(Nc3ncc(F)c(-c4cc(F)c5nc(C)n(C(C)C)c5c4)n3)nc2)CC1.CS(=O)(=O)O
NF-kB reporter [1, 4]: 0.095 ± 0.023
NF-kB reporter ([1]; agonist: LPS 0.1 ug/mL): 0.793 ± 0.04
NF-kB reporter ([1]; agonist: MPLA […]): 3.04 ± 0.21
IRF reporter ([2]; agonist: 3'3'-cGAMP 10 ug/mL): 0.29 ± 0.018
IRF reporter ([2]; agonist: LPS 0.1 ug/mL): 0.19 ± 0.035
IRF reporter ([2]; agonist: MPLA […]): 0.314 ± 0.03
viability score [3]: 0.852 (active)

Br.O=S(=O)(c1ccc(-c2csc(Nc3cccc4ccccc34)n2)cc1)N1CCOCC1
NF-kB reporter [1, 4]: 0.907 ± 0.077
NF-kB reporter ([1]; agonist: LPS 0.1 ug/mL): 1.01 ± 0.089
NF-kB reporter ([1]; agonist: MPLA […]): 1 ± 0.061
IRF reporter ([2]; agonist: 3'3'-cGAMP 10 ug/mL): 0.769 ± 0.053
IRF reporter ([2]; agonist: LPS 0.1 ug/mL): 1.25 ± 0.08
IRF reporter ([2]; agonist: MPLA […]): 1.12 ± 0.32
viability score [3]: 1 (active)

CC1(C)CC(=O)C2=C(C1)OC(N)=C(C#N)C2C1CCCCC1 (stereo unspecified)
NF-kB reporter [1, 4]: 0.983 ± 0.076
NF-kB reporter ([1]; agonist: LPS 0.1 ug/mL): 0.926 ± 0.12
NF-kB reporter ([1]; agonist: MPLA […]): 0.929 ± 0.093
IRF reporter ([2]; agonist: 3'3'-cGAMP 10 ug/mL): 0.987 ± 0.089
IRF reporter ([2]; agonist: LPS 0.1 ug/mL): 1.33 ± 0.22
IRF reporter ([2]; agonist: MPLA […]): 1.47 ± 0.19
viability score [3]: 1.01 (active)

COc1c(Cl)ccc(Cl)c1C(=O)NCc1ccccc1
NF-kB reporter [1, 4]: 0.812 ± 0.13
NF-kB reporter ([1]; agonist: LPS 0.1 ug/mL): 1.01 ± 0.12
NF-kB reporter ([1]; agonist: MPLA […]): 1.06 ± 0.11
IRF reporter ([2]; agonist: 3'3'-cGAMP 10 ug/mL): 1.15 ± 0.03
IRF reporter ([2]; agonist: LPS 0.1 ug/mL): 1.25 ± 0.14
IRF reporter ([2]; agonist: MPLA […]): 1.33 ± 0.25
viability score [3]: 1 (active)

Clc1cnc(NC2CCN(c3ncnc4c3CCCC4)CC2)nc1
NF-kB reporter [1, 4]: 0.969 ± 0.043
NF-kB reporter ([1]; agonist: LPS 0.1 ug/mL): 1.08 ± 0.089
NF-kB reporter ([1]; agonist: MPLA […]): 1.55 ± 0.24
IRF reporter ([2]; agonist: 3'3'-cGAMP 10 ug/mL): 0.698 ± 0.032
IRF reporter ([2]; agonist: LPS 0.1 ug/mL): 1.16 ± 0.21
IRF reporter ([2]; agonist: MPLA […]): 1.29 ± 0.47
viability score [3]: 0.954 (active)

CC(C)(C)C1CCc2c(sc(NC(=O)c3cccs3)c2C(=O)N2CCCC2)C1 (stereo unspecified)
NF-kB reporter [1, 4]: 0.93 ± 0.073
NF-kB reporter ([1]; agonist: LPS 0.1 ug/mL): 1.06 ± 0.061
NF-kB reporter ([1]; agonist: MPLA […]): 0.993 ± 0.13
IRF reporter ([2]; agonist: 3'3'-cGAMP 10 ug/mL): 0.984 ± 0.027
IRF reporter ([2]; agonist: LPS 0.1 ug/mL): 1.14 ± 0.12
IRF reporter ([2]; agonist: MPLA […]): 1.03 ± 0.068
viability score [3]: 1.01 (active)
